This note sets out measurements from PubChem BioAssay (NCATS).

Values without a mark were called inactive. Records with an inconclusive call do not appear. Active and inactive are the calls of the source. Unless noted, the call rests on the fitted dose curve; in most records, active means well fitted activation curve with a large enough effect in the main read-out, with a control signal flat (not every such curve was filed as active); inconclusive means small, poorly fitted or top-dose-only effect, or effect the other way, or a change in a side signal; inactive means flat fitted curve, though single readings scatter.

Sequence of 3',5'-cyclic-AMP phosphodiesterase 4B (Homo sapiens) (Q07343 whole entry, looked up): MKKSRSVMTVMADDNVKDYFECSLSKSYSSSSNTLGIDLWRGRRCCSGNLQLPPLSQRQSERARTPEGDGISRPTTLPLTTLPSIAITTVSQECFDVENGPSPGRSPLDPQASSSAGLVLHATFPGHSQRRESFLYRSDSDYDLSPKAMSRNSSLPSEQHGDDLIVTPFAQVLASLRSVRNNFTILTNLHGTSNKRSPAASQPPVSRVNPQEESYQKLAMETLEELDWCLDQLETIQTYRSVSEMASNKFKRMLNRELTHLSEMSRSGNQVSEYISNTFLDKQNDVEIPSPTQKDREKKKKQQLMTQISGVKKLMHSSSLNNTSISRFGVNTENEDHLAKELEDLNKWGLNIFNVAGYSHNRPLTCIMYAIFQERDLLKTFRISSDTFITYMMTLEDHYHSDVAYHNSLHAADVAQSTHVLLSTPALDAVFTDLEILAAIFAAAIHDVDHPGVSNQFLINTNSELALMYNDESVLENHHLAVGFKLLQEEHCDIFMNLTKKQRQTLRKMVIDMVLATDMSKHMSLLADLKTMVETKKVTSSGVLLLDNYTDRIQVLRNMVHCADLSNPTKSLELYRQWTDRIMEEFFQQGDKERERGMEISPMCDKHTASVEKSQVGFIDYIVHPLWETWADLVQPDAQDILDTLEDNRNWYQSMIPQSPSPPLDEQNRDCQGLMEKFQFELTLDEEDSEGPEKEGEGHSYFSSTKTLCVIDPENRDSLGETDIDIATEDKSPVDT

The first assay concerns the target 3',5'-cyclic-AMP phosphodiesterase 4B (Homo sapiens) (UniProt Q07343). The assay can be described thus: qHTS Assay for Inhibitors of PDE-IV (AID 607). Further: % of control where 0% means no effect. The conditions noted are these: HEK293 ACTOne CNG channel cells, membrane potential fluorescence; series mostly up to 22.9 µM; activation (PDE inhibition): at the top concentration. In outline: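 Cell-based read-out of cAMP via a modified cyclic nucleotide-gated channel and membrane potential dye (535/590 nm) in HEK293 cells expressing PDE4 endogenously. Compounds tested up to 22.9 uM final; 100 uM RO 20-1724 reference.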
On the technique in general: qHTS replaces the single test concentration by a dilution series.
Consider `CCn1nc(C(=O)O)c(=O)c2cc3c(cc21)OCO3`, for which the Potency entry was “inactive”.
`CCCN(CCC)CCc1cccc2c1CC(=O)N2`: the “activation (PDE inhibition)” value was -0.899%.
Consider `O=C(O)CCCCCCCC(=O)O`, for which the “activation (PDE inhibition)” value was -1.69%.
Take `O=C(O)CP(=O)(O)O`: the Potency entry was “inactive”.
Consider `CN(C)CCN(Cc1cccs1)c1ccccn1`, for which the Potency result is “inactive”.
With `CCCCCCCC/C=C\CCCCCCCC(=O)NCc1ccc(O)c(OC)c1`, the “activation (PDE inhibition)” value was 7.77%.

Tested on in another assay: not listed separately
The assay can be described thus: Cellular Toxicity (caspase-3) HepG2 (AID 654; active means well fitted activation curve with a large enough effect;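 further: cells exposed to compound for 16 hours before reading; 0% = DMSO alone and 100% = caspase signal from 100 µM tamoxifen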). Particulars: HepG2 caspase-3 activation, luminescence, 0% = DMSO only, 100% = tamoxifen; series mostly up to 92.2 µM; caspase-3 activation: at the top concentration. The essentials: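 Caspase 3/7 activation is measured as a luminescence increase (aminoluciferin substrate) after 16 h compound exposure of human hepatocarcinoma HepG2 cells. AC50 values are Hill fits, scaled between DMSO baseline and 100 uM tamoxifen stimulation.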
Regarding `CCCCOCCOCCOCc1cc2c(cc1CCC)OCO2`, the “caspase-3 activation” value was -0.339%.
Same read-out and setting: as for `O=c1[nH]c(=O)n([C@H]2C[C@H](O)[C@@H](CO)O2)cc1Br`, the figure is -0.154%.
Still for that read-out and setting: as for `NC(=Nc1ccccc1)Nc1ccccc1`, the figure is 0.774%.
Still for that read-out and setting: with `Nc1ncn([C@@H]2O[C@H](CO)[C@@H](O)[C@H]2O)c(=O)n1` the figure was -1.16%.

Tested on in the next assay: not listed separately
The experiment in a line: Cellular Toxicity (caspase-3) Jurkat (AID 655; active means well fitted activation curve with a large enough effect;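 further: cells exposed to compound for 16 h at 37 °C before reading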; further: potency means the concentration at half of the fitted maximal effect). Particulars: Jurkat caspase-3 activation, luminescence; series mostly up to 92.2 µM; caspase-3 activation: at the top concentration. The source says: NIH Chemical Genomics Center [NCGC]
NIH Molecular Libraries Screening Centers Network [MLSCN]
National Institutes of Environmental Health Sciences [NIEHS]
National Toxicology Program [NTP]
We have developed a 1536-well cell-based assay for quantitative high throughput screening (qHTS) against a number of cell lines to determine in vitro caspase 3/7 of small molecules. This particular assay uses the Jurkat cell line which is derived from human T cell leukemia.
NCGC Assay Protocol Summary:
The Caspase-Glo 3/7 assay (Promega) is a homogeneous method to measure caspase-3 and caspase-7 activities in cultured cells. The quantitation of caspase 3/7 activity is based on the cleavage of a peptide-aminoluciferin substrate. After caspase cleaves the substrate the free aminoluciferin is liberated and serves as the substrate of luciferase, which generates the light. The luminescent signal is proportional to amount of caspase 3/7 activity present.
Using the Caspase-Glo 3/7 assay, the amount of caspase 3/7 activity was measured in the Jurkat cell line with complete culture medium following compound treatment for 16 hours. The assay was performed in opaque white 1536-well plates. In the screen, tamoxifen and doxorubicin were used as positive controls. Library compounds were measured for their ability to cause the activation of caspase 3/7 in the cell line, as reflected by an increase in luminescence signal, in a concentration-dependent manner. Data were normalized to the controls for basal activity (DMSO only) and 100% stimulation (100 uM tamoxifen). AC50 values were determined from concentration-response data modeled with the standard Hill equation.
qHTS protocol for caspase 3/7 assay in Jurkat cells
[Step] [Parameter] [Value] [Description]
1. Reagent; 5 uL; 5000 Jurkat cells/well
3. Controls; 23 nL; Tamoxifen 0.23 uM to 100 uM & Doxorubicin 7.0 pM to 100 uM
4. Time; 16 hr; 37 °C incubation
5. Reagent; 5 uL; Caspase-Glo 3/7 reagent
6. Time; 20 min; Room Temperature
7. Detection; Luminescence; Viewlux plate reader
Keywords: caspase 3/7, apoptosis, Jurkat cell line, luminescence, NTPHTS, NTPHTS_NCGC, NIEHS, EPA, DSSTox, MLSMR, MLSCN, NIH Roadmap, qHTS, NCGC
`CCCCOCCOCCOCc1cc2c(cc1CCC)OCO2`: the “caspase-3 activation” value was 0.416%.
Still for that read-out and setting: with `O=c1[nH]c(=O)n([C@H]2C[C@H](O)[C@@H](CO)O2)cc1Br` the figure was 7.77%; with `NC(=Nc1ccccc1)Nc1ccccc1`, 2.91%.
In the case of `Nc1ncn([C@@H]2O[C@H](CO)[C@@H](O)[C@H]2O)c(=O)n1`, the Potency was 2000 nM (active).
